Experimental data from PubChem BioAssay (NCI).
The panel holds about 83,000 compounds, 20% with a hit somewhere; the sample as a whole holds those more often.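 The test compound was applied at a single concentration to cells in 96-well plates for 48 hours, and percent growth was recorded.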 Values without a mark were called inactive. The source made the active and inactive calls. Rule for the calls: active = growth percent below 10; inactive = the rest.

The compounds below were run on UACC-62 melanoma (assay: NCI-60 one-dose screen, 48 h (100 = growth as untreated, 0 = no growth, -100 = all killed)). Conditions: 10 µM unless noted.

| SMILES | growth |
| --- | --- |
| Cc1nc2ccc(Cl)cc2n1C | 106% |
| C=C1CC[C@@H]2[C@@](C)(CCC[C@]2(C)C(=O)O)[C@@H]1CC[C@H](CO)CCO | 99.2% |
| Fc1c[c-]c(-c2ccccn2)c(F)c1.Fc1c[c-]c(-c2ccccn2)c(F)c1.[Cl][Pt+].[Cl][Pt+].c1ccc([PH+](C[PH+](c2ccccc2)c2ccccc2)c2ccccc2)cc1 | 3.59% (active) |
| O=C(NCc1cccnc1)c1ccc([N+](=O)[O-])o1 | -67.9% (active) |
| COc1ccc(NS(=O)(=O)c2ccc(-c3cnc(C4CC4)o3)cc2)cc1 | 49.4% |
| NC1=NC(c2ccccc2OS(=O)(=O)c2ccc(Br)cc2)n2c(nc3ccccc32)N1 (stereo not given) | 82.7% |
| O=C(Nc1ccccc1)Oc1cccc2cccnc12 | 108% |
| CCC12CCC3c4ccc(O)cc4CCC3C1CC(O)C2O (stereo not given) | 67.6% |
| Cc1ccc(S(=O)(=O)N2CCc3ccc(O)c4c3C2Cc2ccc3c(c2-4)OCO3)cc1 (stereo not given) | 22.1% |
| COC(=O)c1c2c(c(C)[n+]([O-])c1C)C(=O)C=C(NCc1cccc(OC)c1)C2=O | -68.1% (active) |
| O=C(c1cnn2c1NC(c1ccc(F)cc1)C2)N1CCCCC1 (stereo not given) | 101% |
| O=C1NC(=O)C2(CCCC2C(=O)O)N1 (stereo not given) | 103% |
| CON=C1C[C@]2(C[C@@H]3C[C@@H](C/C=C(\C)C[C@@H](C)/C=C/C=C4\CO[C@@H]5[C@H](O)C(C)=C[C@@H](C(=O)O3)[C@]45O)O2)O[C@H](/C(C)=C/C(C)C)[C@H]1C | 70.6% |
| COc1cc(/C=C/C(=O)C(=Cc2ccc(F)c(F)c2)C(=O)/C=C/c2ccc(O)c(OC)c2)ccc1O | 32.3% |
| CCOC(=O)c1[nH]c2cc(Cl)ccc2c1[C@@H](C(=O)NC(C)(C)C)N(CC)C(=O)CCCCC#Cc1cccc2c1CN(C1CCC(=O)NC1=O)C2=O (stereo not given in full) | 27.2% |
| O=C1/C(=C/c2ccccc2F)CNC/C1=C\c1ccccc1F | -58.3% (active) |
| COc1cc(C2C3=C(COC3=O)N(CCO)c3cc4c(cc32)OCO4)cc(OC)c1O (stereo not given) | 26.2% |
| CCCCCCCC/C=C\CCCCCCCCOc1cccc(CC(=O)NCC[N+]2(C)CCOCC2)c1 | 80.2% |
| COc1ccccc1CNCCCCCCCCCCCCN1C(=O)c2ccc3c4c(ccc(c24)C1=O)C(=O)N(CCCCCCCCCCCCNCc1ccccc1OC)C3=O | 105% |
| CC(C)NCC(O)COc1ccc(CCOCC2CC2)cc1 (stereo not given) | 110% |
| Clc1ccc(C2=NN(c3ccccc3)[C@H](c3cn(-c4ccccc4)nc3-c3ccccc3)C2)cc1 | 107% |

These compounds were tested on LOX IMVI melanoma in the same assay as above. Conditions: 10 µM unless noted.

| SMILES | growth |
| --- | --- |
| CC(C)OC1=C(Cl)C(=O)c2ccccc2C1=O | 86.5% |
| CS(=O)(=O)Nc1cccc(C(=O)NCc2ccc(N3CCOCC3)cc2)c1 | 99.8% |
| CCOC(=O)c1c(Cl)c2c(n1Cc1cc(OC)cc(OC)c1)-c1oncc1CCC2 | 43.7% |
| NC(=S)N/N=C1\c2ccccc2-c2c(F)c(F)c(F)c(F)c21 | 86.6% |
| COCCOC1=C(Cl)C(=O)c2ccccc2C1=O | 22.1% |
| O=C1C(OCCOc2ccccc2)=C(OCCOc2ccccc2)C(=O)c2ccccc21 | 22.6% |
| COc1cc(/C=C/C(=O)CC(=O)/C=C/c2cc(Br)c(OC)c(OC)c2)cc(Br)c1OC | 97.8% |
| Nc1nc2c(s1)CCc1c-2c(Br)n(Cc2ccccc2)c1Br | 86.1% |
| CCCCCn1c(=N)n(CC(O)COc2cccc(C)c2)c2ccccc21 (stereo not given) | 13.7% |
| C=C1CC[C@@H]2[C@@](C)(CCC[C@]2(C)C(=O)O)[C@@H]1CC[C@H](CO)CCO | 99.1% |
| CCC12CCC3c4ccc(O)cc4CCC3C1CC(O)C2O (stereo not given) | 81% |
| Cc1ccc(S(=O)(=O)N2CCc3ccc(O)c4c3C2Cc2ccc3c(c2-4)OCO3)cc1 (stereo not given) | 35.6% |
| O=C1NC(=O)C2(CCCC2C(=O)O)N1 (stereo not given) | 91.1% |
| CON=C1C[C@]2(C[C@@H]3C[C@@H](C/C=C(\C)C[C@@H](C)/C=C/C=C4\CO[C@@H]5[C@H](O)C(C)=C[C@@H](C(=O)O3)[C@]45O)O2)O[C@H](/C(C)=C/C(C)C)[C@H]1C | 55.3% |
| CCOC(=O)c1[nH]c2cc(Cl)ccc2c1[C@@H](C(=O)NC(C)(C)C)N(CC)C(=O)CCCCC#Cc1cccc2c1CN(C1CCC(=O)NC1=O)C2=O (stereo not given in full) | 8.52% (active) |
| O=C1/C(=C/c2ccccc2F)CNC/C1=C\c1ccccc1F | -83.5% (active) |

What follows are compounds tested on SK-MEL-28 melanoma in the same assay as above. Conditions: 10 µM unless noted.

| SMILES | growth |
| --- | --- |
| CC(C)OC1=C(Cl)C(=O)c2ccccc2C1=O | 101% |
| CS(=O)(=O)Nc1cccc(C(=O)NCc2ccc(N3CCOCC3)cc2)c1 | 107% |
| COc1ccc(S(=O)(=O)ON=C2C=C(C)C(=O)C(C)=C2)cc1 | 96.8% |
| CCOC(=O)c1c(Cl)c2c(n1Cc1cc(OC)cc(OC)c1)-c1oncc1CCC2 | 40.7% |
| NC(=S)N/N=C1\c2ccccc2-c2c(F)c(F)c(F)c(F)c21 | 113% |
| COCCOC1=C(Cl)C(=O)c2ccccc2C1=O | 13.7% |
| O=C1C(OCCOc2ccccc2)=C(OCCOc2ccccc2)C(=O)c2ccccc21 | 93.5% |
| N#Cc1c(O)c2c(c(O)c1C#N)C(=O)c1ccccc1C2=O | 5.91% (active) |
| COc1cc(/C=C/C(=O)CC(=O)/C=C/c2cc(Br)c(OC)c(OC)c2)cc(Br)c1OC | 106% |
| CCN1CCN(c2ccc(Nc3ncc4ccc5ncn(C(C)C)c5c4n3)nc2)CC1 | -13.7% (active) |
| Nc1nc2c(s1)CCc1c-2c(Br)n(Cc2ccccc2)c1Br | 100% |
| O=c1onc(-c2ccccc2)c2ccccc12 | 103% |
| CCCCCn1c(=N)n(CC(O)COc2cccc(C)c2)c2ccccc21 (stereo not given) | 31.2% |
| COc1ccc(-c2nn(-c3ccc(NC(=O)c4ccc(Cl)c(Cl)c4)cc3)cc2-c2ccncc2)cc1Cl | 65.8% |
| CCC(C)Oc1cc(/C=N/NC(=O)c2cnn3c2NC(c2ccccc2)C3)ccc1OC (stereo not given) | 59.1% |
| COc1cccc(OC)c1OC(=O)c1ccccc1 | 98.2% |
| C=C[C@H]1C[C@@H]2C[C@@H]3[C@H]4C/C=C\C(=O)NCCCC5NC(=O)C(=C(O)/C=C/[C@@H]4CC(=O)[C@H]3[C@@H]2[C@H]1C)C5=O (stereo not given in full) | -78% (active) |
| Cc1nc2ccc(Cl)cc2n1C | 117% |
| C=C1CC[C@@H]2[C@@](C)(CCC[C@]2(C)C(=O)O)[C@@H]1CC[C@H](CO)CCO | 105% |

| SMILES | growth |
| --- | --- |
| Fc1c[c-]c(-c2ccccn2)c(F)c1.Fc1c[c-]c(-c2ccccn2)c(F)c1.[Cl][Pt+].[Cl][Pt+].c1ccc([PH+](C[PH+](c2ccccc2)c2ccccc2)c2ccccc2)cc1 | 16.1% |
| O=C(NCc1cccnc1)c1ccc([N+](=O)[O-])o1 | 17% |
| COc1ccc(NS(=O)(=O)c2ccc(-c3cnc(C4CC4)o3)cc2)cc1 | 66.3% |
| NC1=NC(c2ccccc2OS(=O)(=O)c2ccc(Br)cc2)n2c(nc3ccccc32)N1 (stereo not given) | 102% |
| O=C(Nc1ccccc1)Oc1cccc2cccnc12 | 97.6% |
| CCC12CCC3c4ccc(O)cc4CCC3C1CC(O)C2O (stereo not given) | 67.2% |
| Cc1ccc(S(=O)(=O)N2CCc3ccc(O)c4c3C2Cc2ccc3c(c2-4)OCO3)cc1 (stereo not given) | 44.4% |
| COC(=O)c1c2c(c(C)[n+]([O-])c1C)C(=O)C=C(NCc1cccc(OC)c1)C2=O | -22.3% (active) |
| O=C(c1cnn2c1NC(c1ccc(F)cc1)C2)N1CCCCC1 (stereo not given) | 103% |
| O=C1NC(=O)C2(CCCC2C(=O)O)N1 (stereo not given) | 110% |
| CON=C1C[C@]2(C[C@@H]3C[C@@H](C/C=C(\C)C[C@@H](C)/C=C/C=C4\CO[C@@H]5[C@H](O)C(C)=C[C@@H](C(=O)O3)[C@]45O)O2)O[C@H](/C(C)=C/C(C)C)[C@H]1C | 85.8% |
| COc1cc(/C=C/C(=O)C(=Cc2ccc(F)c(F)c2)C(=O)/C=C/c2ccc(O)c(OC)c2)ccc1O | 36% |
| CCOC(=O)c1[nH]c2cc(Cl)ccc2c1[C@@H](C(=O)NC(C)(C)C)N(CC)C(=O)CCCCC#Cc1cccc2c1CN(C1CCC(=O)NC1=O)C2=O (stereo not given in full) | 29.6% |
| O=C1/C(=C/c2ccccc2F)CNC/C1=C\c1ccccc1F | -91.1% (active) |
| COc1cc(C2C3=C(COC3=O)N(CCO)c3cc4c(cc32)OCO4)cc(OC)c1O (stereo not given) | 59.5% |
| CCCCCCCC/C=C\CCCCCCCCOc1cccc(CC(=O)NCC[N+]2(C)CCOCC2)c1 | 102% |
| COc1ccccc1CNCCCCCCCCCCCCN1C(=O)c2ccc3c4c(ccc(c24)C1=O)C(=O)N(CCCCCCCCCCCCNCc1ccccc1OC)C3=O | 81.1% |
| CC(C)NCC(O)COc1ccc(CCOCC2CC2)cc1 (stereo not given) | 118% |
| Clc1ccc(C2=NN(c3ccccc3)[C@H](c3cn(-c4ccccc4)nc3-c3ccccc3)C2)cc1 | 110% |
